Screening results (PubChem BioAssay)
DT40 TDP1 no CPT: qHTS for Inhibitors of human tyrosyl-DNA phosphodiesterase 1 (TDP1): qHTS in cells in absence of CPT; 15% of 420,000 active; AID 686978, 2013; Potency, µM (highest dose often 46.2 µM), inactives show at the highest dose activity change, negative = growth inhibition, most hits filed as inhibitors; DT40 Tdp1-/- hTDP1 cells, no CPT, ATP luminescence, 48 h; also: potency is read from the fitted curve at half-maximal effect; nearly all actives have a fitted effect of over 55% in size
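Seeded 400 DT40-hTDP1 cells/well (vehicle DMSO, no 20 nM CPT); pinned compounds; ≥48 hr at 37 °C; CellTiter-Glo luminescence as viability measure.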
IL1B secr inh: qHTS for Inhibitors of Inflammasome Signaling: IL-1-beta AlphaLISA Primary Screen; THP-1 LPS/ATP IL-1B secretion, AlphaLISA, 16 h; hits give low values; activity change, % at 57.5 µM; 4.7% of 360,000 active; in the data active = activity change below about -50%; inconclusive = mostly about -30% to -49%
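THP-1 cells pretreated 1 hr with compounds (up to 57.5 uM final), then stimulated with LPS (250 ng/mL final) plus ATP (1.25 mM final); secreted IL-1B measured by AlphaLISA after 16 hr, decreased signal indicating inhibition.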
HT1080 IDH1KD tx: qHTS for induction of synthetic lethality in tumor cells producing 2HG: qHTS for the HT-1080-IDH1KD cell line | HT-1080 IDH1 knockdown viability, ATP luminescence, 48 h | Potency, µM (highest dose often 46.1 µM), without a hit: at the highest dose activity, negative = toxicity, most hits filed as cytotoxic | 2% of 360,000 active | AID 686971, 2013;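 also: potency is read from the fitted curve at half-maximal effect; 0% = DMSO wells and -100% = cell-free medium wells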
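Knockdown cells (IDH1KD HT-1080) received compounds 2 h after plating at 750 cells/well and were kept 48 h at 37 °C in 5% FBS RPMI. A CellTiter-Glo luminescence read gave % activity for curve fitting.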
HT1080NT lethal: qHTS for induction of synthetic lethality in tumor cells producing 2HG: qHTS for the HT-1080-NT fibrosarcoma cell line; HT-1080-NT fibrosarcoma viability, CellTiter-Glo ATP luminescence, 48 h; Potency, µM (series often up to 46.1 µM), without a hit: at the top dose activity, negative = less viability, most hits filed as cytotoxic; 1.6% of 360,000 active;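 also: NT is the 2HG producing partner of a matched IDH1 knockdown line; potency is read from the fitted curve at half-maximal effect; 0% = DMSO-treated cells and -100% = media-only wells without cells; nearly all actives have a fitted effect of over 55% in size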
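Fibrosarcoma NT cells, 750 per well in 5% FBS RPMI, were exposed to compound for 48 hours. Viability: CellTiter-Glo luminescence.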
ELG1 DNA repair: qHTS screen for small molecules that inhibit ELG1-dependent DNA repair in human embryonic kidney (HEK293T) cells expressing luciferase-tagged ELG1 | Potency, µM (doses to about 46.1 µM), for inactives: at the highest dose activity change, negative = inhibition, usual class: inhibitors | HEK293T ELG1-luciferase reporter, luminescence, 16 h; DNA damage induced by 5-fluorouridine | 2.3% of 330,000 active; also: potency is read from the fitted curve at half-maximal effect; nearly all actives have a fitted effect of over 55% in size
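In this reporter screen, reduction of luminescence relative to DMSO vehicle indicated activity. Compounds and 5-fluorouridine were added together to 2,000 cells per well, incubated for 16 hr at 37 °C, then developed with ONE-Glo.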
TDP1 cell CPT: qHTS for Inhibitors of human tyrosyl-DNA phosphodiesterase 1 (TDP1): qHTS in cells in presence of CPT; chicken DT40 Tdp1-/-;hTDP1 cells + 20 nM CPT, ATP luminescence, 48 h; Potency, µM (top dose mostly 46.2 µM), inactives show top-dose activity change, negative = growth inhibition, usual class: inhibitors; 12% of 420,000 active; AID 686979, 2013; also: potency is read from the fitted curve at half-maximal effect; nearly all actives have a fitted effect of over 55% in size
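Chicken DT40 Tdp1-/- cells complemented with human TDP1, 400 cells/well, exposed to compounds plus 20 nM camptothecin for at least 48 h at 37 C; viability read as ATP content by CellTiter-Glo luminescence.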
* hit, by the source's call; ? = inconclusive; . = no result given; [ ] = another dose, or the depositor's remark. Rows were chosen to be rich in hits. Some 19% of all compounds tested hit in one or more screens of this group. Unless noted, calls follow the shape of the dose curve; as a rule, active = well fitted curve in the direction sought with a large enough effect; inconclusive = small, poorly fitted or top-dose-only effect, or another doubt; inactive = no such curve, though single readings can be large; an effect the other way counts as inactive or inconclusive. Unless noted, % is scaled to controls: 0 for no effect and ±100 for the full control effect.

SMILES | DT40 TDP1 no CPT | IL1B secr inh | HT1080 IDH1KD tx | HT1080NT lethal | ELG1 DNA repair | TDP1 cell CPT
CCC(C)C1NC(=O)C2CCCN2C(=O)C(CC(C)C)OC(=O)CCNC(=O)C(C)N(C)C(=O)C(C(C)C)N(C)C1=O (centres undefined) | 4.1µM* | -14 | 23µM* | 18µM* | . | 3.3µM*
COc1cc(CC2C(=O)N(C)C(=O)N(C)C2=O)ccc1OCc1ccccc1 | -19% | 0 | 6% | 10% | ? | ?
CCOC(=O)c1cc2c(cn1)[C@H](CCO)NC2 | -2% | 29 | 19% | 13% | . | 8%
O=C(NN=Cc1ccc2c(c1)CCC2)c1cccc([N+](=O)[O-])c1 | ? | -9 | -8% | 1% | . | ?
C=CCn1c(C)c(C=C2C(=O)NC(=O)NC2=O)c2ccccc21 | ? | 4 | -4% | -10% | -14% | ?
CCCOP(=O)(OCCC)C(Nc1ccc(C(C)C)cc1)c1ccc([N+](=O)[O-])cc1 (centres undefined) | 16µM* | ? | ? | ? | ? | ?
COc1ccc(F)cc1CN1CCN(C(=O)CCC(=O)Nc2nnc(CC(C)C)s2)CC1 | ? | 22 | -4% | -3% | -1% | ?
COc1cccc(C(=O)c2c(N)c(-c3nc(-c4ccccc4)cs3)c3ccccn23)c1 | 21µM* | . | . | . | . | ?
CSc1ccc(CN2CCN(C(=O)COc3ccc(C)cc3)CC2)cc1 | 18µM* | -22 | -14% | 0% | ? | ?
N#Cc1cc2c(nc1SCC(=O)Nc1ccc(OC(F)(F)F)cc1)C1CCN2CC1 | 18µM* | . | . | . | . | ?
COCCOCCO | -12%[92.5 µM] | . | . | . | . | -3%[92.5 µM]
O=C(Oc1ccccc1)N1CCC[C@@]2(CCN(Cc3ccccc3)C2)C1 | -28% | . | . | . | . | -3%
CC(C)CCNc1nnnc2c1sc1nc(N3CCOCC3)c3c(c12)CC(C)(C)SC3 | 18µM* | -24 | 12% | 17% | ? | 23µM*
O=C(c1ccccc1)C1NC1c1ccccc1 (centres undefined) | -6% | -21 | 0% | 8% | ? | 13%
COc1cc2c3c(c1OC)Oc1ccc(cc1)C[C@H]1c4c(cc(OC)c(OC)c4Oc4ccc(cc4)C[C@@H]3N(C)CC2)CCN1C | 18µM* | -3 | -25% | -17% | 2% | 16µM*
COC(=O)c1c(-c2ccc(Cl)cc2)noc1N1CCN(c2ccc(C(C)=O)cc2)CC1 | 21µM* | . | . | . | . | ?
CCCCCn1c(=O)c(C(=O)Nc2ccccc2)c(O)c2ccccc21 | 5.2µM* | 20 | 6% | 7% | 18% | 4.1µM*
Cc1ccc(C2=NN(CCC(=O)N3CCC4(CC3)OCCO4)C(=O)CC2)cc1 | 3% | 12 | -3% | -1% | 1% | 8%
Cc1ccc(-n2c(O)c(/C=C3/C(c4ccccc4)=Nc4ccccc43)c(=O)[nH]c2=O)cc1 | 7.3µM* | -58* | ? | 7.3µM* | ? | 5.8µM*
O=C(Cn1ncc2c3ccccc3n(Cc3ccccc3F)c2c1=O)N1CCC2(CC1)OCCO2 | 12µM* | ? | 15% | 25% | 5% | 23µM*
C[C@H](CO)N1C[C@H](C)[C@@H](CN(C)C(=O)Nc2ccccc2)Oc2c(NS(=O)(=O)c3ccc(F)cc3)cccc2C1=O | -23% | -1 | -1% | -7% | ? | 4%
CC(C)COP(=O)(c1ccc(N(C)C)cc1)C(Nc1ccccc1)c1ccccc1 (centres undefined) | 29µM* | -3 | -6% | -12% | -18% | ?
COc1cccc(CCNCc2cccc(C(F)(F)F)c2)c1 | ? | -136* | -16% | -21% | -6% | -1%
Cc1ccc(NC(=O)c2ncn(CCCNCCN3CCOCC3)n2)cc1C | -12% | -2 | -1% | -4% | . | -13%
CC1CCN(CC(=O)c2cccc(C(F)(F)F)c2)CC1 | 4% | -6 | 3% | 4% | 16% | -12%
SMILES | DT40 TDP1 no CPT | IL1B secr inh | HT1080 IDH1KD tx | HT1080NT lethal | ELG1 DNA repair | TDP1 cell CPT
CCn1cc(C(=O)N[C@@H](C)C(=O)OC)c(=O)c2cc3c(cc21)OCO3 | -15% | -5 | 18% | 2% | ? | -17%
Nc1c(C(=O)NCCN2CCOCC2)c2nc3ccccc3nc2n1Cc1ccccc1 | 23µM* | . | -5% | -6% | ? | ?
CCCCOC(=O)COc1cc(C)cc2oc(=O)c3c(c12)CCC3 | -13% | -8 | 2% | -3% | 21% | 4%
COc1ccc(-n2c(C)cc(C(=O)C[N+]34CCN(CC3)CC4)c2C)cc1 | ? | -20 | 2% | 8% | ? | 18%
COC(=O)C1=C(c2ccccc2)C[C@@H]2CC[C@H]1N2C(=O)NCC1CC1 | ? | 34 | 8% | 3% | . | ?
CN1CCCC2(CCN(C(=O)c3ccco3)CC2)C1 | -1% | . | . | . | . | 15%
O=c1cccc2n1CC1CC2CN(CC(O)CN2CC3CC(C2)c2cccc(=O)n2C3)C1 (centres undefined) | 12% | 6 | 15% | 24% | 22% | 3%
Cc1c(NC(=O)Nc2cccc(C(F)(F)F)c2)sc2nc3n(c(=O)c12)CCC(C)CC3 (centres undefined) | 18µM* | . | . | . | . | 13µM*
c1cc(N2CCCC3(CCNCC3)C2)ccn1 | 9.2µM* | . | . | . | . | 9.2µM*
O=[N+]([O-])c1ccc(NCc2ccc(Cl)cc2)c2ccncc12 | 21µM* | -57* | 0% | 2% | -7% | 23µM*
c1ccc(/N=C2\N=C(Nc3ccccn3)c3ccccc32)nc1 | 0.15µM* | 51 | -9% | ? | . | 0.21µM*
OCCN1C2CCC1CC(O)(c1ccc(F)cc1)C2 (centres undefined) | -4% | -8 | -3% | -2% | 11% | 1%
Fc1c(F)c(F)c(N2CCNCC2)c(F)c1F | -1% | -11 | -17% | 0% | 15% | -15%
Clc1ccc2c(c1)C(c1ccccc1Cl)=NCc1nnc(N3CCN(CCSc4ccccc4)CC3)n1-2 | ? | 28 | -8% | -5% | 3% | 26µM*
CN(C(=O)CCN1C(=O)/C(=C/c2ccc(F)cc2)SC1=S)C1CCS(=O)(=O)C1 (centres undefined) | 21µM* | -23 | 3% | 12% | . | 21µM*
